# KB-V1 cytotox = qHTS assay for MDR1-selective chemotherapeutics: Primary screen using the drug-selected MDR subline cells KB-V1; AID 1347076, 2019; KB-V1 MDR cells viability, CellTiter-Glo, 72 h; 400,000 tested, 3.4% active; Potency, µM (doses to about 46.1 µM), actives largely listed as cytotoxic; also: nearly all actives have a fitted effect of over 60% in size
#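 In this primary screen, KB-V1 cells overexpressing P-gp are incubated with library compounds (lowest to highest concentration) for 72 h at 37 degrees C before a luminescent ATP viability read.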
# HT1080NT lethal = qHTS for induction of synthetic lethality in tumor cells producing 2HG: qHTS for the HT-1080-NT fibrosarcoma cell line | HT-1080-NT fibrosarcoma viability, CellTiter-Glo ATP luminescence, 48 h | Potency, µM (doses to about 46.1 µM), without a hit: top-dose activity, negative = less viability, most hits filed as cytotoxic | 360,000 tested, 1.6% active | AID 686970, 2013;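 also: NT is the 2HG producing partner of a matched IDH1 knockdown line; 0% = DMSO-treated cells and -100% = media-only wells without cells; nearly all actives have a fitted effect of over 55% in size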
#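 Luminescent CellTiter-Glo readout after 48 hours of compound exposure at 37 degrees C defined viability of HT-1080-NT cells. Activity was normalized to DMSO wells and cell-free media wells; concentration-response curves were fitted and assigned curve classes.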
# KB-3-1 cytotox = qHTS assay for MDR1-selective chemotherapeutics: Primary screen using the parental adenocarcinoma cell KB-3-1 | KB-3-1 viability, CellTiter-Glo ATP luminescence, 72 h | Potency, µM (highest dose often 46.1 µM), actives largely listed as cytotoxic | 400,000 tested, 1.4% active | AID 1347075, 2019; also: nearly all actives have a fitted effect of over 60% in size
#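 Parental KB-3-1 adenocarcinoma cells in phenol-red-free DMEM with 10% FBS were pin-treated with compounds at several concentrations, incubated 72 h at 37 °C, and viability read by CellTiter-Glo luminescence; concentration-effect curves were fitted after normalization.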
# HT1080 IDH1KD tx = qHTS for induction of synthetic lethality in tumor cells producing 2HG: qHTS for the HT-1080-IDH1KD cell line | HT-1080 IDH1 knockdown viability, ATP luminescence, 48 h | Potency, µM (highest dose often 46.1 µM), for inactives: at the top dose activity, negative = toxicity, actives largely listed as cytotoxic | AID 686971, 2013 | 360,000 tested, 2% active;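 also: 0% = DMSO wells and -100% = cell-free medium wells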
#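 IDH1KD HT-1080 cells, 750/well, RPMI + 5% FBS; compound pinned after 2 h settling; 48 h, 37 °C; CellTiter-Glo luminescence; % activity normalised to DMSO and no-cell wells; curves fitted, classed by r2 and efficacy.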
# * = called active by the depositor; i = inactive; ? = inconclusive; . = no result given; ! = not active in a repeat; [ ] = another dose, or the depositor's remark. In the library only some 5.7% were active in any assay of this set; here they are far more common. Calls follow the shape of the dose curve; as a rule, active = well fitted curve in the direction sought with a large enough effect; inconclusive = small, poorly fitted or top-dose-only effect, or another doubt; inactive = no such curve, though single readings can be large; an effect the other way counts as inactive or inconclusive. Unless noted, % is scaled to controls: 0 for no effect and ±100 for the full control effect; potency is read from the fitted curve at half-maximal effect.
SMILES,KB-V1 cytotox,HT1080NT lethal,KB-3-1 cytotox,HT1080 IDH1KD tx
COc1ccc(NC(=O)c2cccc(S(=O)(=O)N3CCc4ccccc43)c2)cn1,13µM*,-14%,i,-15%
O=C(NCc1ccncc1)c1ccc(Oc2ccccc2)cc1,?,-21%,?,-27%
COc1cc2c(cc1OC)C(Cc1ccccc1[N+](=O)[O-])=NCC2,21µM*,-1%,?,-1%
CSc1ccccc1OCc1cc(C(=O)NCCN2CCCc3ccccc32)no1,i,-24%,i,12µM*
Cc1cccc(NC(=O)CCc2ccc(N3C(N)=NC(N)=NC3(C)C)cc2)c1,?,1µM*,i,0.46µM*
CCOc1ccc(-n2c(-c3ccc(Br)cc3)cc3c2CC(C)(C)CC3=O)cc1,i,.,i,.
Cc1[nH]c2ccccc2c1C(c1c[nH]c2ccccc12)c1c(C)[nH]c2ccccc12,i,.,i,.
Cc1cc(C)nc(Nc2ncc(O)n2-c2ccc(C)c(Cl)c2)n1,i,16%,i,14%
COc1cccc(NC(=O)C(Cc2ccccc2)NS(=O)(=O)c2ccc3c(c2)oc(=O)n3C)c1 (stereo unspecified),i,.,i,.
CCCc1cc(=O)[nH]c(SCc2ccccc2)n1,i,-12%,i,-3%
COc1cccc(C2CC(=O)Nc3cc(OC)c(OC)cc32)c1 (stereo unspecified),i,-2%,i,9%
CC1(C)CC(=O)C2=C(C1)OC(N)=C(C#N)C2C1CC=CCC1 (stereo unspecified),16µM*,26%,i,-9%
COc1cccc(NC(=O)N2CCN(c3nc(-c4cccc(OC)c4)cs3)CC2)c1,16µM*,-3%,?,-27%
COc1ccccc1-c1ccc2c(c1)C(C)(Cc1ccc(Cl)c(Cl)c1)C(=O)N2 (stereo unspecified),i,?,i,23µM*
CCOc1ccc(Nc2nc(N)nc(CCl)n2)cc1,i,0.82µM*,13µM*,?
Cc1c(C(=O)N2CCN(c3ccc(F)cc3)CC2)sc2nc(-c3ccccc3)cn12,i,6%,i,6%
O=C(NCc1cccc(Br)c1)c1cccn1-c1nnc(N2CCCCC2)s1,i,.,i,.
COc1cc(O)oc1C=Nc1ccc(Cl)cc1,i,6%,i,0%
O=C1Nc2ccccc2CCC1Sc1nnc(-c2ccc(Cl)cc2)s1 (stereo unspecified),18µM*,?,21µM*,4%
Cc1ccc(NC(=O)Cn2nnc(C(=O)NCCc3ccccc3)c2N)cc1,?,.,i,.
CCCC1CCc2c(sc(N)c2C(N)=O)C1 (stereo unspecified),16µM*,11%,i,20%
COc1ccccc1C(=O)Nc1ccc(S(=O)(=O)N2CCCCC2)cc1,i,-10%,i,-19%
COc1cccc(N2CCN(C(=O)Cn3ncc4c3-c3ccccc3OC4)CC2)c1,i,.,i,.
Cc1ccc2c(Sc3ccc(Cl)cc3)c(C(=O)N3CCCCC3)[nH]c2c1,i,.,?,.
OC(c1ccccc1)(c1nc(-c2cccc(C(F)(F)F)c2)cs1)C(F)(F)F (stereo unspecified),?,23µM*,i,16µM*
SMILES,KB-V1 cytotox,HT1080NT lethal,KB-3-1 cytotox,HT1080 IDH1KD tx
O=C(Nc1ccccc1)c1ccc(S(=O)(=O)NCc2cccnc2)cc1,21µM*,-25%,?,-16%
Nc1nc(=S)[nH]c2n[nH]nc12,i,.,i,.
Cc1cccc(OCc2nnc(SCC(=O)Nc3ccc(C)cc3C)o2)c1,?,.,i,.
COc1cc(/C=C2\SC(=Nc3ccc(O)cc3)NC2=O)cc(OC)c1OC,i,3.7µM*,4.6µM*,2.9µM*
O=C1Cc2cc(S(=O)(=O)N3CCN(c4ccc(C(F)(F)F)cc4)CC3)ccc2N1,i,.,i,.
COc1ccc(C(=O)N2CCN(Cc3cc(OC)ccc3OC)CC2)cc1,i,4%,i,20%
C(=C\c1ccccc1)/CN1CCN(c2ncnc3c2oc2ccccc23)CC1,3.7µM*,?,?,?
O=Cc1cc2c3c(c1)CCCN3CCC2,i,.,i,.
CCC(=O)n1nc(-c2cccnc2)nc1NCc1ccccc1,i,-35%,?,4.6µM*
COc1cc(NC(=O)CN2C(=O)CN(C)C(=O)c3ccccc32)cc(OC)c1OC,i,.,i,.
Cn1c(=O)[nH]c2cc(-c3noc(-c4ccc(C#N)cc4)n3)ccc21,?,.,i,.
COc1ccc(Nc2c(-c3ccc(C)o3)nc3cc(C)ccn23)cc1,i,.,23µM*,.
CCCCc1nc2ccccc2c(NC(=O)CN2CCCC2)c1CCC,i,0%,i,0%
Cc1ccc(NS(=O)(=O)c2cc([N+](=O)[O-])ccc2NNC(=S)Nc2cccc(Cl)c2)c(C)c1,?,?,i,?
CCOC(=O)c1cccc(NC(=O)C2CCN(S(=O)(=O)c3ccc4c(c3)oc(=O)n4C)CC2)c1,i,.,i,.
C/C(=N\NC(=O)C(C)Nc1cccc(Cl)c1)c1ccc([N+](=O)[O-])cc1 (stereo unspecified),18µM*,0%,i,-14%
C/C(=N\N1CCN(C2c3ccccc3-c3ccccc32)CC1)c1ccncc1,18µM*,4%,?,-5%[9.24 µM]
COc1ccccc1NS(=O)(=O)c1ccc(-c2cnc(C3CC3)o2)cc1,?,?,1µM*,0.73µM*
Cc1ccc(N(C)S(=O)(=O)c2cccc(C(=O)OCC(=O)N3CCCC(C)C3)c2)cc1 (stereo unspecified),21µM*,8%,i,9%
CCCCCn1cnc2c(sc3nc4c(cc32)CSC(C)(C)C4)c1=O,15µM*,-9%,i,-2%
CC(=O)Nc1cccc(C(=O)OCC(=O)NC(=O)C2CCCCC2)c1,i,.,i,.
CC(C)CC(=O)Nc1ccc2nn(-c3ccccc3)nc2c1,16µM*,-8%,i,-14%
O=C(NCC(c1ccc2c(c1)OCO2)N1CCN(c2ccccc2)CC1)c1ccccc1 (stereo unspecified),i,.,i,.
Cc1cc(C)c2c(CC(=O)Nc3ccccc3C(F)(F)F)coc2c1,i,.,i,.
CCn1cc(C(=O)NCc2ccccc2)c(=O)c2cc(F)c(N3CCN(C(=O)c4ccco4)CC3)cc21,?,21µM*,?,?
Cc1ccc(C2c3c(-c4cc(C)ccc4O)n[nH]c3C(=O)N2Cc2ccco2)cc1 (stereo unspecified),?,.,i,.

# Screens deposited in PubChem by National Center for Advancing Translational Sciences (NCATS).
